Experimental data published in the supplement of paper PMC4840960.
Where a name gives a salt, the structure may show the parent alone. ± gives the standard deviation of the averaged measurements.

What was measured:
[1] = system: E18 rat cortical neuron-glia co-culture; assay: fiber score / MBP score (myelination specific beyond OL differentiation) (ratio); higher = more myelination-specific MBP alignment; settings: treatment time: 8 days (DIV5-DIV13)
Procedure, shortened: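 Papain-dissociated primary E18 rat cortical co-cultures, plated at 20,000 cells/well on poly-d-lysine/laminin 96-well plates, were exposed to library compounds at 1 or 5 µM in myelination medium between DIV5 and DIV13. Following fixation in 4 % paraformaldehyde, cultures were stained for MBP, Olig2 and DAPI, and four 10X fields per well were analysed in duplicate wells. Values are the ratio of fiber score (continuous MBP fiber length per Olig2+ nucleus) to MBP score (thresholded MBP area × intensity per Olig2+ nucleus).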

[2] = system: E18 rat cortical neuron-glia co-culture; assay: myelination (MBP fiber length per Olig2+ nucleus), % of 1 µM DAPT response (DMSO = 0) (% of DAPT); higher = more myelination, active = 50 or more; settings: treatment time: 8 days (DIV5-DIV13)
Procedure, shortened: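 Myelination, expressed as continuous straight MBP fiber length per Olig2+ nucleus, was normalised to 0.1 % DMSO as 0 and a 1 µM positive control as 100. The cultures were primary E18 rat cortical co-cultures dissociated with papain and plated at 20,000 cells/well on poly-d-lysine/laminin-coated 96-well plates. They received library compounds at 1 or 5 µM in myelination medium between DIV5 and DIV13. Analysis covered four 10X fields per well in duplicate wells after 4 % paraformaldehyde fixation and immunostaining for MBP and Olig2 with DAPI.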

| SMILES | fiber score / MBP score ([1]; 1 µM) | fiber score / MBP score ([1]; 5 µM) | myelination ([2]; 1 µM) | myelination ([2]; 5 µM) |
| --- | --- | --- | --- | --- |
| NC(=O)C[S+]([O-])C(c1ccccc1)c1ccccc1 (centres undefined) [Modafinil] | 0.88 | 0.861 | -9.51 (inactive) | -26.7 (inactive) |
| C#CCN(C)[C@H](C)Cc1ccccc1 [Selegiline] | 0.779 ± 0.13 | 1.02 ± 0.14 | -16 (inactive) | -0.224 (inactive) |
| O=C1Nc2ccc(Cl)cc2C(c2ccccc2Cl)=NC1O (centres undefined) [Lorazepam] | 0.711 | 1.13 | -14.7 (inactive) | 15 (inactive) |
| N=C(NCc1ccc(Cl)cc1)SCCCc1c[nH]cn1 [Clobenpropit] | 0.723 | 0.822 | -13 (inactive) | 3.66 (inactive) |
| CCN(CC)CCOC(=O)C(O)(c1ccccc1)c1ccccc1 [Benactyzine] | 1.18 | 1.2 | 1.93 (inactive) | 0.796 (inactive) |
| O=C1CC[C@@]2(O)[C@H]3Cc4ccc(O)c5c4[C@@]2(CCN3CC2CC2)[C@H]1O5 [Naltrexone] | 1.3 | 0.956 | 14.8 (inactive) | 1.8 (inactive) |
| FC(F)(F)c1cccc(N2CCNCC2)c1 [1-(3-trifluoromethylphenyl)piperazine hydrochloride (TFMPP)] | 0.633 | 0.613 | -32.2 (inactive) | -32.7 (inactive) |
| C[C@]12C/C(=C/O)C(=O)C[C@@H]1CC[C@@H]1[C@@H]2CC[C@@]2(C)[C@H]1CC[C@]2(C)O [Oxymetholone] | 0.813 | 0.965 | -11.9 (inactive) | -8.04 (inactive) |
| CNC1CC(c2ccc(Cl)c(Cl)c2)c2ccccc21 (centres undefined) [Indatraline] | 0.417 |  | -58 (inactive) |  |
| O=c1c2ccccc2[se]n1-c1ccccc1 [Ebselen] | 2.01 |  | 8.33 (inactive) |  |
| Oc1cc2c(cc1O)[C@H]1c3ccccc3CN[C@@H]1CC2 (racemic) [Dihydrexidine] | 1.05 | 3.38 | -4.93 (inactive) | -20.9 (inactive) |
| CC(NC(C)(C)C)C(=O)c1cccc(Cl)c1 (centres undefined) [Bupropion] | 0.583 ± 0.43 | 0.467 ± 0.35 | -29.5 (inactive) | -31.8 (inactive) |
| C[C@]12CC[C@H](O)CC1=CC[C@@H]1[C@@H]2CC[C@]2(C)C(=O)CC[C@@H]12 [Dehydroepiandrosterone] | 1.25 | 0.965 | 18.9 (inactive) | -6.07 (inactive) |
| CCN(C(C)=O)c1cccc(-c2ccnc3c(C#N)cnn23)c1 [Zaleplon] | 0.794 | 1.2 | -13.6 (inactive) | 16 (inactive) |
| CCOC(=O)C1(c2ccccc2)CCN(CCC(C#N)(c2ccccc2)c2ccccc2)CC1 [Diphenoxylate] | 0.738 | 0.867 | -12.3 (inactive) | 11.5 (inactive) |
| COC(=O)N1CCN(C(=O)Cc2ccc(Cl)c(Cl)c2)C(CN2CCCC2)C1 (centres undefined) | 0.594 | 0.389 | -13 (inactive) | -22.4 (inactive) |
| CN1CC[C@]23c4c5ccc(O)c4O[C@H]2c2[nH]c4ccccc4c2C[C@@]3(O)[C@H]1C5 [Oxymorphindole] | 0.883 |  | 97 |  |
| Oc1cc(Cl)ccc1Oc1ccc(Cl)cc1Cl [Triclosan] | 1.18 |  | 26.5 (inactive) |  |
| COc1ccc(C(CN(C)C)C2(O)CCCCC2)cc1 (centres undefined) [Venlafaxine] | 0.576 | 1.02 | -11.7 (inactive) | -3.31 (inactive) |
| C[C@]12CC[C@H]3[C@@H](CCC4=CC(=O)CC[C@@H]43)[C@@H]1CC[C@@H]2O [Nandrolone] | 0.984 | 0.883 | -3.41 (inactive) | -16.8 (inactive) |
| Oc1ccc2c3c1O[C@H]1c4[nH]c5ccccc5c4C[C@@]4(O)[C@@H](C2)N(CC2CC2)CC[C@]314 [Naltrindole] | 0.716 | 0.673 | -32.5 (inactive) | -19 (inactive) |
| CC[C@@H]1C=CC=CC[C@H](C)[C@@H](O)[C@@H](C)C(=O)[C@H](C)[C@@H](O)[C@H](C)C(=O)[C@H](C)[C@@H](O)[C@H](C)C=CC(=O)O[C@H]2[C@@H](C)[C@@H](CC1)O[C@@]1(CC[C@@H](C)[C@@H](C[C@H](C)O)O1)[C@@H]2C [Oligomycin C] | 0.799 | 1.11 | -6.58 (inactive) | 47.7 (inactive) |
| CC(O)(CS(=O)(=O)c1ccc(F)cc1)C(=O)Nc1ccc(C#N)c(C(F)(F)F)c1 (centres undefined) [Bicalutamide] | 0.676 | 0.996 | -28 (inactive) | -2.06 (inactive) |
